The source of these data is PubChem BioAssay (Tox21).

Calls of active or inactive are those of the source. Unless noted, calls come from the whole dose curve; as a rule, active = well fitted curve in the direction sought with a large enough effect in the repeat runs; inconclusive = weak or mixed curves; inactive = no such curve, though single readings can be large; an effect the other way counts as inactive or inconclusive.

Experiment [1] deals with thyroid hormone receptor (rat, GH3 cells). In words: qHTS assay to identify small molecule agonists of the thyroid receptor (TR) signaling pathway (AID 743066; calls by dose curve).
Experiment [2] deals with Estrogen receptor (Homo sapiens) (UniProt P03372). The experiment in a line: qHTS assay to identify small molecule antagonists of the estrogen receptor alpha (ER-alpha) signaling pathway (AID 743069; active = well fitted curve in the direction sought with a large enough effect in the signal ratio in the repeat runs, not every such curve was filed as active; inconclusive = weak or mixed curves, or effect the other way; inactive = no such curve, though single readings can be large or run the other way; the % refers to the signal ratio; note: potency is the fitted concentration of half-maximal effect). An outline of the steps: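 Antagonist mode: compounds in DMSO were co-added with 17beta-estradiol to ER-alpha-bla HEK293 cells (2% charcoal-stripped serum) and left 18 h at 37C. Reporter inhibition was measured as FRET fluorescence after 2 h LiveBLAzer substrate at room temperature.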
Estrogen receptor (Homo sapiens), sequence (P03372 whole entry, looked up): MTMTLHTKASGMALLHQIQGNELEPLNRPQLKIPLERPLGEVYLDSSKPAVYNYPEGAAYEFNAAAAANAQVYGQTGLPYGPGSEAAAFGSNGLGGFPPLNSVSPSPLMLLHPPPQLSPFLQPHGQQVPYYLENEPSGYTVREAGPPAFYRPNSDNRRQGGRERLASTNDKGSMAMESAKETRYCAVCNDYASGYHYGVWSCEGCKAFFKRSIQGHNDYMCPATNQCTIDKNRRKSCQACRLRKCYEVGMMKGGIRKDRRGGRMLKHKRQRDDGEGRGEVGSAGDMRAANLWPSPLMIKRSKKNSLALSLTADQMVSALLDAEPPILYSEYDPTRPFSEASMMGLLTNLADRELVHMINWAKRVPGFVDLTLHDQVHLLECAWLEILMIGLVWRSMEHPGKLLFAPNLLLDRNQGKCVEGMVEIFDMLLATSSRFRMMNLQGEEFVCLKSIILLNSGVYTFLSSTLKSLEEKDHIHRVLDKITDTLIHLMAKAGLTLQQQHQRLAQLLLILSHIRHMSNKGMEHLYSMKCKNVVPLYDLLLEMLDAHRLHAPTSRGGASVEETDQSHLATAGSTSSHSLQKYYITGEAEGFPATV

The nature of experiment [3]: qHTS assay to identify small molecule antagonists of the estrogen receptor alpha (ER-alpha) signaling pathway - cell viability counter screen (AID 743074; calls by dose curve;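 note: HEK293 cells carrying ER-alpha-UAS-bla reporter stimulated with 17beta-estradiol; nearly all actives have a fitted effect of over 45% in size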).
Experiment [4] addresses Estrogen receptor (Homo sapiens) (UniProt P03372). In words: qHTS assay to identify small molecule agonists of the estrogen receptor alpha (ER-alpha) signaling pathway (AID 743075; calls by dose curve;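 note: HEK293 GripTite cells with ER-alpha and UAS-driven beta-lactamase reporter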).
The target is the same in experiment [5]. In words: qHTS assay to identify small molecule agonists of the estrogen receptor alpha (ER-alpha) signaling pathway using the BG1 cell line (AID 743079). Note: nearly all actives have a fitted effect of over 20% in size. Note: potency is the fitted concentration of half-maximal effect.
The nature of experiment [6]: qHTS assay to identify small molecule antagonists of the estrogen receptor alpha (ER-alpha) signaling pathway using the BG1 cell line (AID 743080; calls by dose curve;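 note: BG1 cells stimulated with 17beta-estradiol alongside compound; nearly all actives have a fitted effect of over 25% in size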; note: potency is the fitted concentration of half-maximal effect). In outline: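 After 5 days in phenol-red-free 10% charcoal-stripped FBS medium, BG1-Luc-4E2 cells were seeded, left 24 h at 37 C, co-treated with compounds and 17beta-estradiol for 21.5 h, then assayed for viability and luciferase.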

A further experiment addresses Aromatase (Homo sapiens) (UniProt P11511). In words: qHTS assay to identify aromatase inhibitors (AID 743083). Note: nearly all actives have a fitted effect of over 55% in size. Note: potency is the fitted concentration of half-maximal effect.
In experiment [7] the target is Aryl hydrocarbon receptor (Homo sapiens) (UniProt P35869). The experiment in a line: qHTS assay to identify small molecule that activate the aryl hydrocarbon receptor (AhR) signaling pathway (AID 743085).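 For activation: HG2L7.5c1 human HepG2 liver cells with stably integrated DRE-driven firefly reporter; series mostly up to about 70 µM.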 Note: nearly all actives have a fitted effect of over 15% in size. Note: potency is the fitted concentration of half-maximal effect. An outline of the steps: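 Steps: seed HepG2-AhR-luc cells; allow 5 h at 37C; pin-transfer test compound or vehicle; incubate 24 h at 37C; add viability dye (30 min, 37C) and read fluorescence; add luciferase substrate (30 min, RT) and read luminescence.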
Aryl hydrocarbon receptor (Homo sapiens), sequence (P35869 whole entry, looked up): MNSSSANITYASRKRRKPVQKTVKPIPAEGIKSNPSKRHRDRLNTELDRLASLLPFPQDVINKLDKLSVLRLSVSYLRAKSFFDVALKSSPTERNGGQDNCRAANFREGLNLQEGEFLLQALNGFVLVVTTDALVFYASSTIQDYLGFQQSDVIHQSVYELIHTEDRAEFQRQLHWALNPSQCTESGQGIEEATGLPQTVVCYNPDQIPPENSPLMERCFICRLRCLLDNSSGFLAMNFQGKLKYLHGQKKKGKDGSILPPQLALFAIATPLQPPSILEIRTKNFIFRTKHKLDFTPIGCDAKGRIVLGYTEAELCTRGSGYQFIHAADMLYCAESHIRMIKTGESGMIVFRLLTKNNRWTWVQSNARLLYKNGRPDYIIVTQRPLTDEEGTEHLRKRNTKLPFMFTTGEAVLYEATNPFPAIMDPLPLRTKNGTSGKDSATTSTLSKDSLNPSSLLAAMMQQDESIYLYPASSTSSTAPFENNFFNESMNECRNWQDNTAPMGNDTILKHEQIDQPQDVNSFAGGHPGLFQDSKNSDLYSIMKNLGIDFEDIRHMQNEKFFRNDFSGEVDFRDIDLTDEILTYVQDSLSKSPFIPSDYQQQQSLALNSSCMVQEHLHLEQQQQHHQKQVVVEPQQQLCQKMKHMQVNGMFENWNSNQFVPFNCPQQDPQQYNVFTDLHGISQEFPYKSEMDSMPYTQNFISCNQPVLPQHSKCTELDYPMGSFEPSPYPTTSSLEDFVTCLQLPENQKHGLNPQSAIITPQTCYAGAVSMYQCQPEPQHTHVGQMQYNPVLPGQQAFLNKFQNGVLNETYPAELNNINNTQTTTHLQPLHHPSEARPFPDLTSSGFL

The nature of experiment [8]: qHTS assay to identify small molecule that activate the aryl hydrocarbon receptor (AhR) signaling pathway - cell viability counter screen (AID 743086). Note: nearly all actives have a fitted effect of over 45% in size. Note: potency is the fitted concentration of half-maximal effect. In outline: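 Cytotoxicity counter screen: CellTiter-Fluor signal (30 min, 37 C) in 4000 HepG2 cells/well carrying the DRE-luciferase reporter, following 24 h compound exposure at 37 C.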
Experiment [9] has as its target Peroxisome proliferator-activated receptor gamma (Homo sapiens) (UniProt P37231). The experiment in a line: qHTS assay to identify small molecule agonists of the peroxisome proliferator-activated receptor gamma (PPARg) signaling pathway (AID 743094; active = well fitted activation curve with a large enough effect in the signal ratio in the repeat runs, not every such curve was filed as active; inconclusive = weak or mixed curves, or effect the other way; inactive = no such curve, though single readings can be large or run the other way; the % refers to the signal ratio). An outline of the steps: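 Agonism was assessed in a beta-lactamase reporter system, HEK293H cells with a stably integrated UAS-bla construct under PPARg control; the 17 h treatment at 37C preceded a 1 h room-temperature FRET substrate read.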

Experiment [10] can be described thus: qHTS assay to identify aromatase inhibitors - cell viability counter screen (AID 743084).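 Note: cells stimulated with testosterone during compound exposure; nearly all actives have a fitted effect of over 55% in size.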 Note: potency is the fitted concentration of half-maximal effect.
A short description of experiment [11]: qHTS assay to identify small molecule antagonists of the thyroid receptor (TR) signaling pathway (AID 743065). Note: nearly all actives have a fitted effect of over 55% in size. Note: potency is the fitted concentration of half-maximal effect. An outline of the steps: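 Antagonism measured as loss of luciferase signal in GH3 cells stably carrying a TRE-luciferase reporter, co-treated with compound and T3 (1 nM final) for 23.5 h at 37 C. Viability was read in the same well by CellTiter-Fluor.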

Experiment [12] in a line: qHTS assay to identify small molecule antagonists of the estrogen receptor alpha (ER-alpha) signaling pathway using the BG1 cell line - cell viability counter screen (AID 743081).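 Note: compound given together with 17beta-estradiol as the ER stimulus; series mostly up to about 70 µM; nearly all actives have a fitted effect of over 45% in size.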
The nature of experiment [13]: qHTS assay to identify small molecule antagonists of the peroxisome proliferator-activated receptor gamma (PPARg) signaling pathway - cell viability counter screen (AID 743194). Note: nearly all actives have a fitted effect of over 55% in size. An outline of the steps: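 Viability was measured as CellTiter-Glo luminescence in GeneBLAzer PPARg UAS-bla HEK293H cells. These cells had been exposed 17 h at 37 C to compounds together with rosiglitazone at 50 nM final, with the beta-lactamase readout taken in the same wells.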

A short description of experiment [14]: qHTS assay for small molecule activators of the heat shock response signaling pathway - cell viability counter screen (AID 743209). Note: nearly all actives have a fitted effect of over 50% in size. Note: potency is the fitted concentration of half-maximal effect. An outline of the steps: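 Compounds dissolved in DMSO were added to overnight-plated HSE-bla HeLa cells and left 5 h at 37 C. Cell viability was quantified by luminescence using CellTiter-Glo.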
Experiment [15] can be described thus: qHTS assay to identify small molecule agonists of the peroxisome proliferator-activated receptor delta (PPARd) signaling pathway - cell viability counter screen (AID 743211). Note: nearly all actives have a fitted effect of over 55% in size. Note: potency is the fitted concentration of half-maximal effect. In outline: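 Viability of GeneBLAzer PPARd UAS-bla HEK293H cells was assessed after 17 h compound incubation at 37C, using CellTiter-Glo reagent added after the reporter read and luminescence recorded 30 min later.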

In experiment [16] the target is Peroxisome proliferator-activated receptor gamma (Homo sapiens) (UniProt P37231). The experiment in a line: qHTS assay to identify small molecule antagonists of the peroxisome proliferator-activated receptor gamma (PPARg) signaling pathway (AID 743191; calls by dose curve; note: series mostly up to about 63 µM; nearly all actives have a fitted effect of over 30% in size). An outline of the steps: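 Beta-lactamase reporter under UAS control in HEK293H PPARg-bla cells; compound treatment 17 h at 37C. Read-out: fluorescence intensity after 1 h room-temperature incubation with LiveBLAzer B/G FRET substrate.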
Peroxisome proliferator-activated receptor gamma (Homo sapiens), sequence (P37231 whole entry, looked up): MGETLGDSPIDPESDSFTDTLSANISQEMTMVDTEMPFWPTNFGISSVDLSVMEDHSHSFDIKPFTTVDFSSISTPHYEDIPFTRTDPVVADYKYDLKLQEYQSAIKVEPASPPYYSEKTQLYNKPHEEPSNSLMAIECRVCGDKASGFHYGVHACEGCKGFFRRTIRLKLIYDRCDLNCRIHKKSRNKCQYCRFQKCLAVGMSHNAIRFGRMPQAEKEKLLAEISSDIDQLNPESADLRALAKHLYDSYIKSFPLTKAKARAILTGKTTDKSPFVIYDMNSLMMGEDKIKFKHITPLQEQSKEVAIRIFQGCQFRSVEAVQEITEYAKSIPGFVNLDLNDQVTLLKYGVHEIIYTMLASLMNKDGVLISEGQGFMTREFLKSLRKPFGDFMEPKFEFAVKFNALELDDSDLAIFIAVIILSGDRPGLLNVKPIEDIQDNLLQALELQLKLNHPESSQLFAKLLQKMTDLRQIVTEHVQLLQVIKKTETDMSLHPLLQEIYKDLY

Experiment [17] in a line: qHTS assay for small molecule activators of the heat shock response signaling pathway (AID 743210; active = well fitted activation curve with a large enough effect in the signal ratio in the repeat runs, with a control signal flat, not every such curve was filed as active; inconclusive = weak or mixed curves; the % refers to the signal ratio; note: series mostly up to about 63 µM). In outline: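 Compound exposure lasted 5 h at 37 C in HeLa cells carrying a heat-shock-element-driven beta-lactamase reporter. Read-out: fluorescence intensity after 2.5 h room-temperature loading with LiveBLAzer B/G FRET substrate.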
Experiment [18] is described as follows: qHTS assay for small molecule agonists of the antioxidant response element (ARE) signaling pathway (AID 743202; active = well fitted activation curve with a large enough effect in the signal ratio in the repeat runs, not every such curve was filed as active; inconclusive = weak or mixed curves, or effect the other way; inactive = no such curve, though single readings can be large or run the other way; the % refers to the signal ratio). In outline:
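After 16 hours of compound treatment at 37 C, HepG2 cells with a stably integrated ARE-driven beta-lactamase reporter were loaded 2 hours at room temperature with LiveBLAzer B/G FRET substrate and fluorescence intensity measured.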

Aromatase (Homo sapiens), sequence (P11511 whole entry, looked up): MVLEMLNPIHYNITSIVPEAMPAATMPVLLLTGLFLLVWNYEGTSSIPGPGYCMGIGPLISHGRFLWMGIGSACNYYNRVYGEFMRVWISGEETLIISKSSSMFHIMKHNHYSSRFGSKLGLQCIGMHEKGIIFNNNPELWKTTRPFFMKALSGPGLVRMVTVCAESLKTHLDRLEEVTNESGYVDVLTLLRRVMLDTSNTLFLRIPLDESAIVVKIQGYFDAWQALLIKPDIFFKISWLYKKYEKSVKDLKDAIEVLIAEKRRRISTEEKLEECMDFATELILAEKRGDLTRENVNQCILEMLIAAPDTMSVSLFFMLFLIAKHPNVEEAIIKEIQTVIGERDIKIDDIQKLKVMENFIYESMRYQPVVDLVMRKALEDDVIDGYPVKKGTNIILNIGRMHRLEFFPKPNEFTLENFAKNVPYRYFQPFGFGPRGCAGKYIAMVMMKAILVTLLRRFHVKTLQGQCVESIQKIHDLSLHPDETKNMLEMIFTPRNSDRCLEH

Regarding `CN1[C@@H](CC(=O)c2ccccc2)CCC[C@H]1C[C@H](O)c1ccccc1`, the Potency result in experiment [1], in [2], in experiment [3], in experiment [4], in [5] and in experiment [6] was “inactive” each time. The Potency entry (with Aromatase (Homo sapiens); in experiment [7]; in experiment [8]; in experiment [9]) was “inactive” throughout.

`C=C1C(=C/C=C2\CCC[C@]3(C)[C@@H]([C@H](C)CCCC(C)C)CC[C@@H]23)C[C@@H](O)C[C@@H]1O`: the Potency entry (in the experiment with Aromatase (Homo sapiens); in experiment [10]; in experiment [8]) was “inactive” in each case.

For the compound `COc1ccc2ccccc2c1`, the Potency result (in experiment [11]; in [1]; with Aromatase (Homo sapiens)) was “inactive” throughout.

On to `CCN(CC)CCNC(=O)c1ccc(NS(C)(=O)=O)cc1`, for which the Potency result (in the experiment with Aromatase (Homo sapiens); in experiment [10]; in [7]; in experiment [8]; in [9]) was “inactive” throughout.

`Cc1ccc2nc(-c3ccc(N)cc3)sc2c1S(=O)(=O)O`: the Potency result (in [1]; in experiment [2]; in [4]; in experiment [12]; with Aromatase (Homo sapiens); in experiment [8]) was “inactive” throughout. The Potency entry in experiment [13] and in experiment [14] was “inactive” each time. In addition, the Potency in [5] is 7.58 µM (active); in experiment [7], 4.26 µM (active).

For the compound `c1ccc(-c2ccc(C(c3ccccc3)n3ccnc3)cc2)cc1` (stereo not given), the Potency result in experiment [3], in experiment [5], in [6], in [12], in experiment [10] and in experiment [8] was “inactive” each time. In addition, the Potency result in experiment [9] is “inactive”. Further, the Potency with Aromatase (Homo sapiens) was 0.75 µM (active); in experiment [7], 1.06 µM (active); in [15], 29.8 µM (active).

As for `CCC1OC(=O)C[C@@H](O)[C@H](C)[C@@H](O[C@@H]2O[C@H](C)C[C@H](N(C)C)[C@H]2O)[C@@H](CC=O)C[C@@H](C)C(=O)/C=C/[C@]2(C)OC2C1C` (stereo not given in full), the Potency in experiment [2] is 16.9 µM [inconclusive] (active); in the experiment with Aromatase (Homo sapiens), 26.6 µM (active); in experiment [10], 21.1 µM (active); in [8], 21.1 µM (active). Also, the Potency result in experiment [3], in experiment [4] and in experiment [7] was “inactive” in each case.

In the case of `Oc1ccc(Cl)cc1C1CCCC1`, the Potency entry in experiment [1], in experiment [3], in [4], in experiment [6], in experiment [12] and in experiment [10] was “inactive” each time. The Potency entry in experiment [8], in experiment [9], in experiment [16], in experiment [13], in experiment [14] and in experiment [15] was “inactive” each time. Moreover, in [17], the call was inactive.

Consider `CN(C/C=C/c1ccccc1)Cc1cccc2ccccc12`, for which the Potency entry in experiment [1], in experiment [2], in experiment [3], in experiment [4], in [5] and in experiment [6] was “inactive” each time. Moreover, the Potency result (in experiment [12]; with Aromatase (Homo sapiens); in experiment [10]; in experiment [7]; in [8]; in experiment [9]) was “inactive” in each case. Moreover, the Potency entry in experiment [13], in experiment [18] and in experiment [14] was “inactive” in each case. Moreover, the outcome in [17] was inactive.

As to `O=C(O)[C@H]1CN(C/C=C/P(=O)(O)O)CCN1`, the Potency result (in experiment [11]; in [1]; in [3]; in experiment [12]; with Aromatase (Homo sapiens); in experiment [10]) was “inactive” each time. Further, in experiment [8], the Potency result is “inactive”.

Consider `CN(C)CCC(O)(c1ccccc1)c1ccccc1Cl` (stereo not given), for which the Potency entry in experiment [1], in [2], in experiment [3], in experiment [4], in [5] and in experiment [6] was “inactive” each time. Besides, the Potency result (with Aromatase (Homo sapiens); in experiment [10]; in experiment [7]; in [9]) was “inactive” in each case.

With `O=C(O)C[C@H](O)C[C@H](O)/C=C/c1c(C2CC2)nc2ccccc2c1-c1ccc(F)cc1`, the Potency entry in [1], in experiment [3], in [5], in [12], in [10] and in experiment [7] was “inactive” each time. For the same compound, the Potency entry in [8] and in experiment [9] was “inactive” throughout.

Turning to `CCc1cn([C@H]2C[C@H](O)[C@@H](CO)O2)c(=O)[nH]c1=O`, the Potency result (in experiment [11]; in [1]; in experiment [3]; in experiment [12]; with Aromatase (Homo sapiens); in experiment [10]) was “inactive” in each case. In addition, the Potency result in experiment [8] and in experiment [9] was “inactive” in each case.

For the compound `CC1=C(/C=C/C(C)=C/C=C/C(C)=C\C(=O)O)C(C)(C)CCC1`, the Potency in [11] is 68.8 µM (active); in [6], 0.244 µM (active); in experiment [14], 55.1 µM (active). The Potency result (with Aromatase (Homo sapiens); in experiment [7]) was “inactive” in each case.

For `C=C1[C@H](CO)[C@@H](O)C[C@@H]1n1cnc2c(=O)[nH]c(N)nc21`, the Potency entry (in experiment [3]; in experiment [12]; with Aromatase (Homo sapiens); in experiment [10]; in [7]; in experiment [8]) was “inactive” throughout. Besides, the Potency result in experiment [9] is “inactive”.

With `C=CC[N@@+]12CC[C@@]34c5ccccc5N5/C=C6/[C@H]7C[C@H]8[C@@]9(CC[N@@+]8(CC=C)C/C7=C/CO)c7ccccc7N(/C=C(/[C@@H](C[C@@H]31)/C(=C\CO)C2)[C@H]54)[C@@H]69`, the Potency result (in experiment [11]; in experiment [1]; in experiment [3]; with Aromatase (Homo sapiens); in [10]; in experiment [7]) was “inactive” in each case. For the same compound, the Potency result in experiment [8] and in experiment [9] was “inactive” each time.
